Results on seven compounds are retold here after PubChem BioAssay (NCI).

About 83,000 compounds went through this panel and 20% of them were active in at least one assay; those are over-represented in the sample as a whole.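 48-hour exposure, single concentration, 96-well plates; percent growth endpoint where 0 means no net growth. Active: below 10.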 A number with no mark means an inactive call. Calls of active or inactive are those of the source.

Among the test systems are NCI-H23 lung; NCI-H226 lung; NCI-H322M lung; HOP-62 NSCLC; NCI-H460 lung; HOP-92 NSCLC; NCI-H522 lung; A549/ATCC NSCLC; 786-0 renal; COLO 205 colon; DU-145 prostate; K-562 leukemia; MALME-3M melanoma; MDA-MB-231 breast; RXF 393 renal; SF-268 CNS; SF-295 CNS; SF-539 CNS; UACC-257 melanoma; M14 melanoma.
Common to all, as to experiment: NCI-60 one-dose screen, 48 h (100 = growth as untreated, 0 = no growth, -100 = all killed)
What all share (conditions): 10 µM unless noted

Turning to `CCc1ccc(C(c2ccc(CC)cc2)C(Cl)(Cl)CCl)cc1`, the growth is 92.8% with NCI-H23 lung; 101% in the test with NCI-H226 lung; 110% in the test with NCI-H322M lung; 99.1% in the test on HOP-62 NSCLC; 98.8% with NCI-H460 lung; 55.2% in the test on HOP-92 NSCLC. Besides, the growth in the test on NCI-H522 lung is 83%; in the test on A549/ATCC NSCLC it was 149%; in the test on 786-0 renal, 84%; in the test with COLO 205 colon, 100%; in the test on DU-145 prostate, 110%; in the test on K-562 leukemia, 106%. For the same compound, the growth with MALME-3M melanoma is 96.6%; in the test with MDA-MB-231 breast it was 88.7%; in the test on RXF 393 renal, 131%; with SF-268 CNS it was 93.7%; in the test with SF-295 CNS it was 105%; in the test on SF-539 CNS, 96.3%. Moreover, the growth in the test with UACC-257 melanoma was 110%; with M14 melanoma, 100%.
Consider `CN[C@@]12CC3(C=CC(=O)C=C3)O[C@]1(Cc1ccc(OC)cc1)N(C)C(=O)N2`, for which the growth in the test on NCI-H23 lung is 91%; with NCI-H226 lung, 89.4%; in the test on NCI-H322M lung, 79.9%; with HOP-62 NSCLC, 114%; with NCI-H460 lung, 101%; in the test on HOP-92 NSCLC it was 94.4%. Also, the growth in the test on NCI-H522 lung was -23.6% (active); in the test on A549/ATCC NSCLC, 74.4%; in the test on 786-0 renal, 84.2%; in the test with COLO 205 colon it was 47.3%; with DU-145 prostate it was 101%; with K-562 leukemia, 13.1%. For the same compound, the growth with MALME-3M melanoma was 107%; in the test with MDA-MB-231 breast it was 110%; in the test with RXF 393 renal it was 50.7%; in the test with SF-268 CNS it was 96.7%; with SF-295 CNS, 109%; in the test on SF-539 CNS, 45.3%. In addition, the growth in the test with UACC-257 melanoma was 78.8%; in the test with M14 melanoma, 63%.
Regarding `CCCCCCNC(=O)Oc1ccc(/C(=C(\C)c2ccccc2)c2ccc(OCCN(CC)CC)cc2)cc1`, the growth was 69.6% in the test on NCI-H23 lung; 82.6% in the test with NCI-H226 lung; 90% with NCI-H322M lung; 83.2% in the test with HOP-62 NSCLC; 7.03% (active) in the test with NCI-H460 lung; 39.1% in the test on HOP-92 NSCLC. Moreover, the growth with NCI-H522 lung was 47.8%; in the test on A549/ATCC NSCLC, 49.9%; in the test with 786-0 renal it was 44.7%; with COLO 205 colon, -4.77% (active); in the test on DU-145 prostate, 87.7%; in the test with K-562 leukemia it was 2.08% (active). Besides, the growth in the test on MALME-3M melanoma is 33%; in the test on MDA-MB-231 breast, 68.9%; with RXF 393 renal, 32.7%; in the test with SF-268 CNS, 55.8%; in the test on SF-295 CNS, 83.1%; in the test with SF-539 CNS, 50%. The growth is -1.51% (active) in the test with UACC-257 melanoma and -40.1% (active) in the test with M14 melanoma.
As for `C/C(Cc1ccc(Cl)cc1)=C(\c1ccc(OCCN2CCCCCC2)cc1)c1ccc(OC(=O)Cc2ccccc2)cc1`, the growth with NCI-H23 lung was 71.3%; in the test with NCI-H226 lung, 84.1%; with NCI-H322M lung, 67.3%; in the test with HOP-62 NSCLC it was 85.7%; with NCI-H460 lung, 18.2%; with HOP-92 NSCLC, 48.4%. Besides, the growth with NCI-H522 lung is 62.9%; in the test with A549/ATCC NSCLC, 61.3%; in the test with 786-0 renal, 65%; in the test with COLO 205 colon, -45.1% (active); in the test on DU-145 prostate, 75.9%; with K-562 leukemia, 1.27% (active). The growth is 69.5% with MALME-3M melanoma; 82.4% in the test with MDA-MB-231 breast; 53.6% in the test on RXF 393 renal; 60.2% in the test on SF-268 CNS; 90.4% in the test on SF-295 CNS; 81.5% in the test with SF-539 CNS. For the same compound, the figures for the growth with UACC-257 melanoma and in the test on M14 melanoma were 89.3% and 21.8%, respectively.
For `O=C1Nc2c(ccc(Cl)c2Cl)/C1=C/c1cc(Br)c(O)c(Br)c1`, the growth was 73.9% with NCI-H23 lung; 78.5% with NCI-H226 lung; 90.3% in the test with NCI-H322M lung; 79.1% in the test with HOP-62 NSCLC; 46.1% in the test on NCI-H460 lung; 67.1% with HOP-92 NSCLC. Moreover, the growth in the test on NCI-H522 lung is 9.37% (active); with A549/ATCC NSCLC, 51.4%; in the test with 786-0 renal, 74.6%; with COLO 205 colon it was 79.2%; in the test with DU-145 prostate, 84.6%; in the test with K-562 leukemia, 51.8%. Moreover, the growth in the test with MALME-3M melanoma is 29.4%; in the test with MDA-MB-231 breast it was 74.8%; with RXF 393 renal, 75.9%; in the test with SF-268 CNS, 75.7%; in the test on SF-295 CNS it was 13.4%; with SF-539 CNS it was 51.6%. The growth in the test with UACC-257 melanoma was 40%; in the test on M14 melanoma it was 33.2%.
`O=C(COc1cccc(/C=C2/Oc3ccccc3C2=O)c1)Nc1nccs1`: the growth in the test on NCI-H23 lung is 61.6%; in the test with NCI-H226 lung, 99.3%; in the test with NCI-H322M lung, 95.7%; in the test with HOP-62 NSCLC, 93.3%; in the test on NCI-H460 lung, 103%; in the test with HOP-92 NSCLC, -51.4% (active). The growth in the test on NCI-H522 lung is -9.74% (active); in the test on A549/ATCC NSCLC it was 88.2%; with 786-0 renal, 90.7%; in the test with COLO 205 colon, 235%; in the test with DU-145 prostate, 104%; in the test with K-562 leukemia, 43.3%. The growth was -71% (active) in the test with MALME-3M melanoma; 66.1% with MDA-MB-231 breast; 2.9% (active) in the test with RXF 393 renal; 30.3% with SF-268 CNS; 203% in the test with SF-295 CNS; 64.7% with SF-539 CNS. For the same compound, the growth with UACC-257 melanoma was 89.4%; in the test with M14 melanoma it was 99.7%.
Regarding `O=[N+]([O-])c1cccc(-c2nc3sccn3c2-c2ccnc(NCCNS(=O)(=O)c3ccc(C(F)(F)F)cc3)n2)c1`, the growth with NCI-H23 lung is 43.3%; with NCI-H226 lung it was 40.3%; in the test on NCI-H322M lung, 61.8%; in the test with HOP-62 NSCLC it was 73%; in the test on NCI-H460 lung, 33.4%; in the test on HOP-92 NSCLC it was 44.7%. Further, the growth in the test with NCI-H522 lung was 34.3%; in the test on A549/ATCC NSCLC, 31.9%; with 786-0 renal, 60.3%; in the test on COLO 205 colon, 37.2%; in the test on DU-145 prostate, 48.5%; with K-562 leukemia it was 21.8%. The growth was 41.1% with MALME-3M melanoma; 60.2% in the test on MDA-MB-231 breast; 56% in the test on RXF 393 renal; 39.8% in the test on SF-268 CNS; 37.4% with SF-295 CNS; 74.5% in the test with SF-539 CNS. For the same compound, the growth in the test with UACC-257 melanoma is 49.1%; with M14 melanoma, 37.8%.
